Screens (PubChem)
In the library only some 12% were active in any assay of this set; here they are far more common.
Pf growth 48h: Primary qHTS for delayed death inhibitors of the malarial parasite plastid, 48 hour incubation | P. falciparum luciferase growth in erythrocytes, 48 h | Potency, µM (top dose mostly 28.7 µM), most hits filed as inhibitors | 310,000 tested, 5.9% active | AID 504832, 2011
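In quantitative HTS format, infected erythrocytes bearing luciferase-reporter parasites were treated for a single generation at 37 C. Luminescence after adding detection reagent served as the growth measure.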
AmpC inh detg: qHTS Inhibitors of AmpC Beta-Lactamase (assay with detergent) | AmpC hydrolysis of nitrocefin, absorbance 480 nm, 0.01% Triton | Potency, µM (doses to about 114 µM), most hits filed as inhibitors | 370,000 tested, 0.041% active | AID 485294, 2010; note: nearly all actives have a fitted effect of over 25% in size
Target sequence (P00811 whole entry, looked up): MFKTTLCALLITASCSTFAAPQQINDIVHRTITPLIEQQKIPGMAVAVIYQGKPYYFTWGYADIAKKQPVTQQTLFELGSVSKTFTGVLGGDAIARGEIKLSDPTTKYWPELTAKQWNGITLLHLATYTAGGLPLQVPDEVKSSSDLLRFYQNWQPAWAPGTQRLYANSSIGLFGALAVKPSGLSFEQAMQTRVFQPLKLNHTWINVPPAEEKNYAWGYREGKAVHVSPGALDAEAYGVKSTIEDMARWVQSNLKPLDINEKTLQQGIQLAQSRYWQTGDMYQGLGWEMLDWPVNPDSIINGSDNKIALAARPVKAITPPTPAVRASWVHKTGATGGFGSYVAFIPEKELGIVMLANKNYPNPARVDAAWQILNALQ
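AmpC (5.3 nM in the dispensed reagent) in 20 mM phosphate pH 7.0 with 0.01% (detergent screen) or 0.0001% Triton X-100 was preincubated with compounds for 15 min at room temperature. Nitrocefin was then added from an 800 uM solution, and hydrolysis was followed at 480 nm.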
AmpC inh no detg: qHTS Inhibitors of AmpC Beta-Lactamase (assay without detergent); AmpC nitrocefin hydrolysis, absorbance 480 nm, 0.0001% Triton; P00811; AID 485341, 2010; Potency, µM (titrated, usually from 57.1 µM), actives largely listed as inhibitors; 330,000 tested, 0.52% active; note: nearly all actives have a fitted effect of over 20% in size
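20 mM phosphate pH 7.0 + 0.01% (detergent screen) or 0.0001% Triton X-100; 5.3 nM AmpC reagent; cpd preinc 15 min RT; nitrocefin (800 uM stock) to start; A480 q20 s × 4 min; Activity was normalised to no-enzyme and no-compound control wells.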
Sm TGR inh: qHTS Assay for the Inhibitors of Schistosoma Mansoni Peroxiredoxins; Schistosoma mansoni thioredoxin glutathione reductase (TGR), Q962Y6; purified TGR, DTNB reduction, TNB absorbance 405 nm; Potency, µM (highest dose often 114 µM), most hits filed as inhibitors; 360,000 tested, 3% active; AID 485364, 2010; note: nearly all actives have a fitted effect of over 60% in size
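First, TGR (20 nM dispensed) and NADPH were mixed with compound. Second, a 15 min room-temperature incubation followed. Third, further NADPH and then DTNB were added to start the reaction. Finally, TNB absorbance was monitored kinetically.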
SARS PLP yeast: qHTS of Yeast-based Assay for SARS-CoV PLP; 330,000 tested, 0.19% active; AID 485353, 2010; S. cerevisiae expressing SARS-CoV PLpro, growth rescue; Potency, µM (highest dose often 32.9 µM), hits mostly activators; calls by dose curve; note: nearly all actives have a fitted effect of over 55% in size
Pf growth 96h: Primary qHTS for delayed death inhibitors of the malarial parasite plastid, 96 hour incubation; Potency, µM (series often up to 28.7 µM), actives largely listed as inhibitors; AID 504834, 2011; 320,000 tested, 6.9% active; P. falciparum luciferase reporter growth, 96 h
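Infected RBCs, 2% Hct / 0.05% parasitemia final; luciferase-reporter P. falciparum; cpd 96 h, 37 C, 5% CO2; luciferase detection reagent; luminescence.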
Large screens that a line does not name were inactive. Unless noted, calls come from the whole dose curve; as a rule, active = well fitted curve in the direction sought with a large enough effect; inconclusive = small, poorly fitted or top-dose-only effect, or another doubt; inactive = no such curve, though single readings can be large; an effect the other way counts as inactive or inconclusive.

CC(C)c1nn2c(=O)cc(CSc3ccccc3NC(=O)c3ccccc3F)nc2s1	Pf growth 48h inconclusive, Pf growth 96h 8.3µM
CCCOc1ccc(C(=O)CCC(=O)OCC(=O)Nc2cc(C)on2)cc1	none (no result: Pf growth 96h)
COc1ccc2c(Sc3ccccc3)c(C(=O)NCc3ccc(OC(C)C)cc3)[nH]c2c1	none (no result: Pf growth 48h, AmpC inh no detg, SARS PLP yeast, Pf growth 96h)
Cc1ccc(O)c(-c2n[nH]c3c2C(c2ccccc2F)N(Cc2ccco2)C3=O)c1 (centres undefined)	none (no result: Pf growth 48h, AmpC inh no detg, SARS PLP yeast, Pf growth 96h)
Cc1ccc(C2=NO[C@@](CC(=O)O)(C(=O)Nc3ccc4c(c3)OCCO4)C2)cc1	Sm TGR inh 14µM
Cc1ccc(CC2C(=O)N(C)C(=O)N(C)C2=O)s1	Sm TGR inh 40µM
Cc1ccc(C(=O)NC(=O)OCCn2c(C)cnc2[N+](=O)[O-])cc1	none
CCOc1ccc(CCNC(=O)c2cc(C)on2)cc1OCC	Pf growth 48h 10µM, Pf growth 96h inconclusive (no result: SARS PLP yeast)
Cc1cccc([C@@H]2[C@@H]3C(=O)N(Cc4ccccc4)C(=O)[C@@H]3[C@]3(CC(C)C)C(=O)N(c4cccc(F)c4)C(=O)N23)c1	Pf growth 48h 9.3µM, Pf growth 96h inconclusive
C(=C\c1nccc2c1[nH]c1ccccc12)/c1ccccc1	Pf growth 48h 1.9µM, AmpC inh detg inconclusive, Pf growth 96h 2.6µM
Cn1c(SCC(=O)N2CCN(Cc3ccccc3)CC2)nnc1-c1ccncc1	Pf growth 96h 2.94µM
COc1cccc(C(=O)NC23CC4CC(CC(C4)C2)C3)c1	none
COc1cc2c(C(=O)N3CCOCC3)c(CSc3ccccc3)n(C)c2cc1Br	Pf growth 96h inconclusive
CCOC(=O)N1CCN(Cc2nc3cc(NC(=O)c4ccccc4Cl)ccc3n2C(C)C)CC1	none (no result: Pf growth 48h, AmpC inh no detg, SARS PLP yeast, Pf growth 96h)
CCCSc1ncc(Cl)c(C(=O)N(Cc2ccc(N(C)C)cc2)C2CCS(=O)(=O)C2)n1 (centres undefined)	none (no result: Pf growth 48h, AmpC inh no detg, SARS PLP yeast, Pf growth 96h)
CCc1ccc(N/C(SC)=C(/C#N)C(N)=O)cc1	none
O=C(c1cccs1)N1N=C(c2ccccc2)CC1c1ccccc1O (centres undefined)	Pf growth 48h 3.29µM, AmpC inh no detg 15.8µM
CCc1ccccc1NC(=O)C1CCCN(S(=O)(=O)c2cccc3nsnc23)C1 (centres undefined)	none (no result: Pf growth 48h, AmpC inh no detg, SARS PLP yeast, Pf growth 96h)
NC(=O)COC(=O)c1c2c(nc3ccccc13)CCC2	AmpC inh detg inconclusive, Sm TGR inh inconclusive
Cc1cccc(-n2nc3c(c2NC(=O)c2ccco2)CSC3)c1C	Pf growth 48h inconclusive, Sm TGR inh 45µM
CCCC(C)C(=O)Nc1nc(C)c(-c2csc(Nc3cc(Cl)ccc3C)n2)s1 (centres undefined)	Pf growth 48h inconclusive, AmpC inh detg inconclusive, Pf growth 96h inconclusive
O=S(=O)(NCc1ccco1)c1ccc2ccccc2c1	none
CCc1ccc(NC(=O)C2CCN(S(=O)(=O)c3c(C)noc3/C=C\c3ccc(OC)cc3)CC2)cc1	none (no result: Pf growth 48h, AmpC inh no detg, SARS PLP yeast, Pf growth 96h)
CC(C)c1ccc(NC(=S)NN2C(C)CCCC2C)cc1 (centres undefined)	Pf growth 48h inconclusive, SARS PLP yeast inconclusive, Pf growth 96h 6.6µM
